# Source: PubChem BioAssay AID463190 (Sanford-Burnham Center for Chemical Genomics, 2010)
# In all, about 330,000 compounds went through this assay and about 7,300 (2.2%) were called active. This is one part of a sample in which actives are shown more often than they occur.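 Rule for the calls: active = inhibition of at least 40%; inactive = the rest.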
# Test: growth inhibition of tim10-1 ts yeast – luminescence, uHTS, primary screen (AID 463190);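 note: mutant grown at 25 °C; 0% = DMSO wells with yeast and 100% = wells holding no yeast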
# Details: S. cerevisiae tim10-1 ts strain growth, BacTiter-Glo, 24 h; at 20 µM; hits give high values
row,Compound,inhibition
1,Cc1cn(COC/C=C/c2ccccc2)c(=O)[nH]c1=O,7.72% (inactive)
2,CCCCNC(=O)Cn1nc(C)c(S(=O)(=O)N2CCOCC2)c1C,-10.1% (inactive)
3,COc1ccc(NCc2nnc(SCc3ccccc3)n2-c2ccc(OC)cc2)cc1,49.4% (active)
4,Cc1ccc(N=Cc2c(O)n(-c3nccs3)c(=O)c3ccccc23)c(C)c1,9.76% (inactive)
5,O=C(NCc1ccccc1Cl)C1CCC(CNc2c(N3CCCCC3)c(=O)c2=O)CC1 (stereo not drawn),-8.66% (inactive)
6,Cc1ccc(NC(=O)CSc2cccc3cccnc23)c(C)c1,25.4% (inactive)
7,CCC1=[N+]([O-])C(C)(/C(C)=N\O)N(O)C1(C)C (stereo not drawn),9.85% (inactive)
8,Cc1nc(NC(=O)CN(C)S(=O)(=O)c2ccc(Cl)cc2)sc1C,4.21% (inactive)
9,O=c1[nH]cnc2c1c(-c1ccccc1)cn2-c1ccc(F)cc1,34.1% (inactive)
10,COc1ccc(NC(=O)CCCNC(=O)Cn2cnc3sc4c(c3c2=O)CCCC4)cc1OC,-24.1% (inactive)
11,CN(C(=O)CSc1nnc(C2CC2)n1C)C1CCCc2ccccc21 (stereo not drawn),-15.4% (inactive)
12,Cc1ccc(C(=O)NC(=S)Nc2ccccc2C)cc1,40.5% (active)
13,O=C(Nc1cc(S(=O)(=O)N2CCOCC2)ccc1Cl)c1cc(=O)c2ccccc2o1,19.5% (inactive)
14,CN=C1C=C/C(=N/N=c2\ccn(O)cc2C)C=C1C,16.6% (inactive)
15,CCOC(=O)c1c(NC(=O)C2CC=CCC2C(=O)O)sc(C)c1CC (stereo not drawn),15.4% (inactive)
16,COC(C[C@H](O)CC(=O)[C@@H](C)OCc1ccccc1)OC,7.97% (inactive)
17,CNC(C)C#Cc1ccc2sc3cc(OC)c(OC)cc3c(=O)c2c1 (stereo not drawn),43.4% (active)
18,Cc1ccnc(NC(=O)Cn2ccc([N+](=O)[O-])n2)c1,14.6% (inactive)
19,CS(=O)(=O)c1ccc(C(=O)OCC(=O)NNC(=O)COc2ccc(Cl)cc2)cc1,-15.1% (inactive)
20,O=[N+]([O-])c1ccc(N/N=C/c2ccccc2)cc1,40.7% (active)
21,COc1ccc(/C=C(\C#N)C(=O)OCC(=O)N(C)C2CCS(=O)(=O)C2)cc1 (stereo not drawn),-4.56% (inactive)
22,Cc1cc2nc(-c3ccc(NC(=O)c4cccnc4)cc3)oc2cc1C,12.5% (inactive)
23,O=C(Cc1ccccc1)Nc1ccc(C(=O)Nc2ccccc2C(=O)O)cc1,1.08% (inactive)
24,O=C(c1cc2cc(F)ccc2[nH]1)N1CCN(c2ccc(F)cc2)CC1,-10.5% (inactive)

row,Compound,inhibition
1,Cc1ccc(S(=O)(=O)NC(C(=O)N2CCOCCOCCOCCOCC2)c2ccccc2)cc1 (stereo not drawn),40.5% (active)
2,Nc1ccc(-c2nnc(-c3ccccc3)o2)cc1,-11.5% (inactive)
3,CN(C)c1ccc(/C=C/C(=O)c2ccc(C(C)(C)C)cc2)cc1[N+](=O)[O-],27.1% (inactive)
4,Cc1cccn2c(=O)c3cc(C(=O)NC4CCCCC4)sc3nc12,19.7% (inactive)
5,CC1CCN(CC(=O)c2c[nH]c3ccccc23)CC1,16% (inactive)
6,Cc1cccc(OCC(=O)NCCNC(=O)c2cccnc2)c1,-27.3% (inactive)
7,CCOc1ccc(C(CC(=O)O)NC(=O)Cc2ccccc2)cc1OC (stereo not drawn),-13.2% (inactive)
8,O=C(O)c1cccc(NC(=S)N/N=C/c2c[nH]c3ccccc23)c1,19% (inactive)
9,CCc1nn(CCCC(=O)Nc2ccc(C)c(C)c2)c(=O)c2cc3occc3n12,33.6% (inactive)
10,Cn1c2ccccc2c2c(C(=O)N3CCN(c4ccc(F)cc4)CC3)cn(C3CCCC3)c(=O)c21,36.7% (inactive)
11,CCc1ccc(C(CNc2nc(C(F)(F)F)nc3ccccc23)N(C)C)cc1 (stereo not drawn),29.3% (inactive)
12,CCC(NC(=O)c1ccccc1NC(=O)c1ccccc1)C(=O)NNC(=O)CSc1nc2ccccc2o1 (stereo not drawn),11% (inactive)
13,Cc1ccc(C(=O)CSc2ccccc2C(=O)O)cc1,-0.398% (inactive)
14,COc1ccc(CN2CC(C(=O)NCCc3ccc(Cl)cc3)CC2=O)cc1 (stereo not drawn),-2.13% (inactive)
15,CN(C)CCCN(C(=O)c1ccc(S(=O)(=O)N2CCCc3ccccc32)cc1)c1nc2ccc(F)cc2s1,52.8% (active)
16,CCOC(=O)c1nnn(-c2nonc2-n2cccc2)c1CN1CCOCC1,23.2% (inactive)
17,CCN(CC(=O)Nc1ccccc1C(=O)NC1CC1)Cc1cccs1,17.5% (inactive)
18,CSCCC1NC(=O)N(CC(=O)Nc2cccc(S(=O)(=O)N3CCCCCC3)c2)C1=O (stereo not drawn),10.1% (inactive)
19,CCn1c(C)cc(=O)cc1-c1ccc(Cl)cc1,8.56% (inactive)
20,CCCCOc1ccc(C(=O)NCC(=O)OCC(=O)N2CCN(S(=O)(=O)c3ccc(C)cc3C)CC2)cc1,15.7% (inactive)
21,Cc1ccc(CNC(=O)Cc2cn(C)c3ccccc23)cc1,27.3% (inactive)
22,O=c1c2cc(-c3ccccc3)sc2nc2n1N=C(c1cccs1)CS2,20.5% (inactive)
23,O=C(O)c1ccccc1CSc1nc2ccccc2s1,2.18% (inactive)
24,Cn1c(Cc2cccs2)nnc1SCC(=O)Nc1ccccc1,10.8% (inactive)

row,Compound,inhibition
1,O=C(Cc1ncc(C(F)(F)F)cc1Cl)Nc1cccc(Br)c1,47.5% (active)
2,O=C(COC(=O)c1ccncc1)c1ccccc1,22.8% (inactive)
3,C=CCNc1nc(N)c(C(=C(C#N)C#N)c2ccccc2)s1,32% (inactive)
4,O=C(CSc1nccn1-c1cccc(F)c1)NC1CCCC1,-5.65% (inactive)
5,CC(C)Cn1c(N)c(C(=O)NCc2cccs2)c2nc3ccccc3nc21,43.7% (active)
6,CC(=O)c1ccc(NC(=S)NC(=O)CC(C)C)cc1,14.6% (inactive)
7,COc1cc(SC)ccc1C(=O)N(Cc1ccccc1)c1ccccc1,26.9% (inactive)
8,CC(=O)C1=C(O)C(=O)N(c2cccnc2)C1c1ccc([N+](=O)[O-])cc1 (stereo not drawn),0.316% (inactive)
9,Cc1c(C)n2c(SCC(=O)N3CCCC3)nnc2[nH]c1=O,0.597% (inactive)
10,COC(=O)/C=C/C(=O)NCc1ccco1,-3.84% (inactive)
11,CN(CC(=O)NCCc1ccc(S(N)(=O)=O)cc1)CC(=O)Nc1ccc(F)c(F)c1F,0.849% (inactive)
12,CC(C)c1ccc(/C=C2\NC(=O)NC2=O)cc1,10.2% (inactive)
13,CN(C(=O)CCN1C(=O)/C(=C/c2ccccc2F)SC1=S)C1CCS(=O)(=O)C1 (stereo not drawn),6.93% (inactive)
14,Cc1cccc(NC(=O)C2CCCN(C(=O)Nc3ccc(F)cc3)C2)c1C (stereo not drawn),-25.6% (inactive)
15,CC(=O)c1cccc(OCC(=O)OCC(=O)Nc2cc(S(=O)(=O)N3CCCCC3)ccc2C)c1,1.6% (inactive)
16,C=CCn1c(SCC(=O)Nc2ccc(NC(C)=O)cc2)nc2sc(C)c(C)c2c1=O,15.8% (inactive)
17,Cc1ccc2nc(-c3ccc(Br)cc3)cn2c1,-3.32% (inactive)
18,CCOC(=O)C1Sc2[nH]c(=O)sc2C(c2ccc(Cl)cc2)C1C(=O)OCC (stereo not drawn),48.6% (active)
19,CCCc1cc(C(=O)Nc2ccc(Cl)cn2)cs1,27.7% (inactive)
20,CCCCCCC(=O)N(O)C1CC(=O)N(c2ccccc2)C1=O (stereo not drawn),33.7% (inactive)
21,N#CCOc1ccc(C2=NO[C@@H]3[C@@H]4C[C@@H]([C@H]5C(=O)N(c6ccc7c(c6)OCO7)C(=O)[C@@H]45)[C@H]23)cc1,18.3% (inactive)
22,Cc1ccc(S(=O)(=O)NCC(=O)N2CCOCCOCCOCCOCC2)cc1,3.97% (inactive)
23,COc1ccc(C(=O)Nc2cc(C)c(NC(=O)c3ccccc3OC)cn2)cc1,-34.5% (inactive)
24,CCCc1cc(=O)[nH]c(SCc2cc(=O)oc3c(C)c(C)ccc23)n1,10.3% (inactive)

row,Compound,inhibition
1,Cc1ccc(CC(=O)Nc2ccc(OC(F)F)c(Cl)c2)cc1C,15.6% (inactive)
2,CC(C)c1cc(C(N)=O)c(NC(=O)c2cccc(COc3ccc(Br)cc3)c2)s1,40.9% (active)
3,S=C(NCc1ccco1)NCc1ccccc1Cl,28.9% (inactive)
4,CNC(=O)N1c2ccccc2C=Cc2ccccc21,-1.34% (inactive)
5,Cc1ccc(S(=O)(=O)N2CCC(C(=O)NCCC3=CCCCC3)CC2)cc1C,-3% (inactive)
6,CCOC(=O)C/C(C)=N\Nc1ccc([N+](=O)[O-])cc1[N+](=O)[O-],44.5% (active)
7,O=C(/C(=C/c1cccc(Cl)c1)c1nc2ccccc2[nH]1)c1ccccc1,43.5% (active)
8,c1ccc(-c2cnc(CN3CCN(c4ccccc4)CC3)o2)cc1,2.4% (inactive)
9,O=C1CC(c2ccccc2)=NN1c1ccc([N+](=O)[O-])cc1,44.5% (active)
10,Cc1ccc(S(=O)(=O)NCC2CCC(C(=O)N3CCOCC3)CC2)cc1 (stereo not drawn),9.53% (inactive)
11,CSC1=N/C(=C\C=C\c2cccs2)C(=O)S1,47.1% (active)
12,NS(=O)(=O)c1cc2c(cc1Cl)NC(C(Cl)Cl)NS2(=O)=O (stereo not drawn),0.045% (inactive)
13,O=C(NC(=S)Nc1ccccc1N1CCCCC1)c1ccc(F)cc1,32.4% (inactive)
14,CCCCC(O)(CCCC)C(=O)NN(C(=O)CCl)c1ccccc1,49.5% (active)
15,OCc1nc(CO)n(Cc2ccccc2)n1,4.38% (inactive)
16,CC1OC2C(OC1C)N(S(C)(=O)=O)CCN2S(C)(=O)=O (stereo not drawn),1.46% (inactive)
17,N/C(Cc1ccc([N+](=O)[O-])cc1)=N\OC(=O)C1CCCCC1,61.6% (active)
18,O=C1N=C2SCCN2/C1=C\c1c(Cl)cccc1Cl,-18.2% (inactive)
19,CN1CN(C)c2ccc([N+](=O)[O-])c3cccc1c23,9.35% (inactive)
20,Cc1ccc(C)c(N2CCN(S(=O)(=O)c3ccc4c(c3)oc(=O)n4C)CC2)c1,27.4% (inactive)
21,C[C@@H](NC(=O)OC(C)(C)C)c1nnc(S(=O)(=O)Cc2ccccc2)o1,45.1% (active)
